Reference: PubChem BioAssay (Tox21)
Where “and” joins values, the source holds several entries; their conditions need not be identical. Equal values may be shown once. Records with an inconclusive call do not appear. Calls of active or inactive are those of the source. Unless noted, calls follow the shape of the dose curve; as a rule, active = well fitted curve in the direction sought with a large enough effect in the repeat runs; inconclusive = weak or mixed curves; inactive = no such curve, though single readings can be large; an effect the other way counts as inactive or inconclusive.

Columns and labels:
[1] = target: Luciferin 4-monooxygenase (Photinus pyralis) (UniProt P08659); experiment: qHTS assay to identify small molecule inhibitors of firefly luciferase (AID 1224835); also: nearly all actives have a fitted effect of over 25% in size; also: potency is read from the fitted curve at half-maximal effect; as to activity change, negative = inhibition: series mostly up to about 120 µM
Luciferin 4-monooxygenase (Photinus pyralis), sequence (P08659 whole entry, looked up): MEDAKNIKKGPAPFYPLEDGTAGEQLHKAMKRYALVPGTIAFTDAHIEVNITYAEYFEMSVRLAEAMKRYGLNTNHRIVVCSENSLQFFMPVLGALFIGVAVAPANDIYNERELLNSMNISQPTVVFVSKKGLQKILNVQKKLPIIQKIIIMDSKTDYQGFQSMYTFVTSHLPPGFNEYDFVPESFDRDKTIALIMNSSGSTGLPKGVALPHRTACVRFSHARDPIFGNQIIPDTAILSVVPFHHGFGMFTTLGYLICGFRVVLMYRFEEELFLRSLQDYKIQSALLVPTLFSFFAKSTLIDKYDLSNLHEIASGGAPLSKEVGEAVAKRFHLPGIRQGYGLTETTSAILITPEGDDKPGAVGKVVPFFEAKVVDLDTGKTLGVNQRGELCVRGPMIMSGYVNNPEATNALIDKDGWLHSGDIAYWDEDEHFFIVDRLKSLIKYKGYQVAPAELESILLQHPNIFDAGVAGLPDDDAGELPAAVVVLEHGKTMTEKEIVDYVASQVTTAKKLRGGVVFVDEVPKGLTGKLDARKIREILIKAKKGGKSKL
Procedure, shortened: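 Inhibition of purified Photinus luciferase is measured by luminescence. Substrate levels (D-luciferin, ATP) sit at their KM values. Each compound is tested in a concentration series.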

[2] = qHTS assay to identify small molecule agonists of the constitutive androstane receptor (CAR) signaling pathway - cell viability counter screen (AID 1224836); also: nearly all actives have a fitted effect of over 45% in size; also: potency is read from the fitted curve at half-maximal effect; as to viability change, negative = cytotoxic: series mostly up to about 92 µM
Procedure, shortened: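 HepG2 cells stably carrying hCAR and a CYP2B6-2.2kb reporter; 15-concentration compounds plus PK11195 (final 0.75 uM), 23 hr at 37 C/5% CO2. Viability read by CellTiter-Fluor fluorescence.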

[3] = qHTS assay to identify small molecule antagonists of the constitutive androstane receptor (CAR) signaling pathway - cell viability counter screen (AID 1224837); also: nearly all actives have a fitted effect of over 45% in size; also: potency is read from the fitted curve at half-maximal effect; as to activity change, negative = cytotoxicity: series mostly up to about 92 µM
Procedure, shortened: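 Counter screen run in HepG2-CYP2B6-hCAR cells: 4 hr settle, compound titration (15 concentrations) with 50 nM CITCO, 23 hr at 37 C/5% CO2, CellTiter-Fluor fluorescence.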

[4] = qHTS assay to identify small molecule antagonists of the estrogen related receptor signaling pathway with the pleiotropic PPARgamma coactivator (PGC) from Tox21 10K library - cell viability counter screen (AID 1224840; active = well fitted cell-killing curve with a large enough effect in the repeat runs, not every such curve was filed as active; also: nearly all actives have a fitted effect of over 40% in size; also: potency is read from the fitted curve at half-maximal effect)
Procedure, shortened: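 Following seeding of 2,000 PGC/ERR cells/well and 6 hours' incubation, test compounds were delivered in DMSO. The plates then sat 17.5 hours at 37 C before a fluorogenic live-cell protease reagent (CellTiter-Fluor) was read after 30 min.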

[5] = qHTS assay to identify small molecule antagonists of the estrogen related receptor signaling pathway with the pleiotropic PPARgamma coactivator (PGC) from Tox21 10K library (AID 1224841; call rule not given here; also: actives are mostly falling curves and most rising ones were filed inactive; nearly all actives have a fitted effect of over 50% in size; also: potency is read from the fitted curve at half-maximal effect; as to activity, negative = inhibition: series mostly up to about 92 µM)
Procedure, shortened: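 qHTS antagonist format: PGC/ERR cells, 2k/well, compound in DMSO by pin transfer after 6 h attachment, 18 h treatment at 37 C, One-Glo luminescence read at 30 min.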

[6] = qHTS assay to identify small molecule agonists of the estrogen related receptor signaling pathway with the pleiotropic PPARgamma coactivator (PGC) from Tox21 10K library (AID 1224842); also: nearly all actives have a fitted effect of over 15% in size; also: potency is read from the fitted curve at half-maximal effect
Procedure, shortened: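 Luminescence from One-Glo (30 min, room temperature) measured after PGC/ERR cells had 18 h at 37 C with pinned compound (23 nL in DMSO). Cells had been seeded at 2,000 per well and pre-incubated 6 h.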

[7] = qHTS assay to identify small molecule agonists of the hypoxia (HIF-1) signaling pathway - cell viability counter screen (AID 1224844; calls by dose curve; also: nearly all actives have a fitted effect of over 50% in size; also: potency is read from the fitted curve at half-maximal effect)
Procedure, shortened: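 Cells (HRE-bla ME-180, 2,000 per well) sat 5 hrs at 37C, got compound for 17 hrs, were read for CCF4-AM FRET, and were finally lysed with CellTiter-Glo for a 30 min room-temperature luminescence read.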

[8] = target: Nuclear receptor subfamily 1 group I member 3 (Homo sapiens) (UniProt Q14994); experiment: qHTS assay to identify small molecule agonists of the constitutive androstane receptor (CAR) signaling pathway (AID 1224839); also: nearly all actives have a fitted effect of over 15% in size; also: potency is read from the fitted curve at half-maximal effect;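 as to activation: HepG2 cells stably carrying human CAR and a CYP2B6 luciferase reporter; series mostly up to about 92 µM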
Nuclear receptor subfamily 1 group I member 3 (Homo sapiens), sequence (Q14994 whole entry, looked up): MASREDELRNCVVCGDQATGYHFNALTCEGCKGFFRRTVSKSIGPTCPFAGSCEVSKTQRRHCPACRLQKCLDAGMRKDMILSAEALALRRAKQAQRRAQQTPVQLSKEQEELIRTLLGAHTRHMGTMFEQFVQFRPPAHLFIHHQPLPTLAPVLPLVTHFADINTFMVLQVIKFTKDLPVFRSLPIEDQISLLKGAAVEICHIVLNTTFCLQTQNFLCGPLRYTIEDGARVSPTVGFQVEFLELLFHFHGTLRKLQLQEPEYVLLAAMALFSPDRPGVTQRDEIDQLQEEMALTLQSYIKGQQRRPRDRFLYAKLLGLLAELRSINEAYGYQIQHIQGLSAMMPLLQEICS
Procedure, shortened: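 HepG2 cells stably co-transfected with hCAR and a CYP2B6-2.2kb luciferase reporter; compounds at 15 concentrations with 0.75 uM PK11195 present. After 24 hr at 37 C, luciferase read by ONE-Glo luminescence.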

[9] = target: Thyrotropin receptor (Homo sapiens) (UniProt P16473); experiment: qHTS assay to identify small molecule agonists of the thyroid stimulating hormone receptor (TSHR) signaling pathway (AID 1224843; calls by dose curve; also: nearly all actives have a fitted effect of over 45% in size)
Thyrotropin receptor (Homo sapiens), sequence (P16473 whole entry, looked up): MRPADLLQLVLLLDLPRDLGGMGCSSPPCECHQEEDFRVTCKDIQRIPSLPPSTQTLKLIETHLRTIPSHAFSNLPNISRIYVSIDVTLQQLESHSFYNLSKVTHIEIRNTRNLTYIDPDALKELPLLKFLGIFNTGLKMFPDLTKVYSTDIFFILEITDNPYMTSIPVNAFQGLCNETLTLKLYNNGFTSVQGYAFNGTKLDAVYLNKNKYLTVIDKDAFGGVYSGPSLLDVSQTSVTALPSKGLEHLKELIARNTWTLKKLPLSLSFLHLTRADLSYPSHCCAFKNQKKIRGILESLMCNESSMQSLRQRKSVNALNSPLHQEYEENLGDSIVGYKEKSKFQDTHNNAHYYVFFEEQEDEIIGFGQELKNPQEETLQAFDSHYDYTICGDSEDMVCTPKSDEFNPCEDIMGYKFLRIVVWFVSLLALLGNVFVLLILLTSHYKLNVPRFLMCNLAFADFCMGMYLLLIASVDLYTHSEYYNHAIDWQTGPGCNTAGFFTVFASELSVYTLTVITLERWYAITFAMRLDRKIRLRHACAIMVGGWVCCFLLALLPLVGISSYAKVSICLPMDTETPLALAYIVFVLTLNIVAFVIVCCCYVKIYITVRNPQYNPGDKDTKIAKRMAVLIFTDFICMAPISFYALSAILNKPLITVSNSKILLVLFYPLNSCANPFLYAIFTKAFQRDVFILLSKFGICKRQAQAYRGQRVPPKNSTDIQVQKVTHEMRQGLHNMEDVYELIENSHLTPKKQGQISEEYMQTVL
Procedure, shortened: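 Screening of the Tox21 10K collection used HEK293 cells engineered with TSHR at 800 cells per well. After a 30-min room-temperature compound exposure, HTRF cAMP reagents were added and fluorescence recorded 1 h later.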

[10] = target: Nuclear receptor subfamily 1 group I member 3 (Homo sapiens) (UniProt Q14994); experiment: qHTS assay to identify small molecule antagonists of the constitutive androstane receptor (CAR) signaling pathway (AID 1224838);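 also: HepG2 cells stably expressing hCAR with CYP2B6 luciferase reporter stimulated by CITCO; nearly all actives have a fitted effect of over 40% in size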; also: potency is read from the fitted curve at half-maximal effect
Procedure, shortened: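 Cell line: HepG2 double-stable for hCAR and CYP2B6-2.2kb reporter. Agonist: CITCO, 50 nM final. Compounds: 15 concentrations, 24 h, 37 C. Detection: ONE-Glo luminescence.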
% is scaled to controls: 0 for no effect and ±100 for the full control effect.

OCc1cc(C(O)CNCCCCCCOCCCCc2ccccc2)ccc1O (configuration not stated)
active: Potency [2] 10.6 µM | Potency [3] 13.3 µM
inactive: Potency [1] | Potency [4] | Potency [5] | Potency [6] | Potency [7]

CC1CCC(=O)C1=O (configuration not stated)
inactive: Potency [1] | Potency [2] | Potency [3] | Potency [8] | Potency [4] | Potency [9] | Potency [7]

CCOC(=O)C(=O)CCc1ccccc1
inactive: Potency [1] | Potency [2] | Potency [3] | Potency [4] | Potency [7]

c1ccc(C(O[C@H]2CCCN(CCc3ccc4c(c3)OCO4)C2)c2ccccc2)cc1
inactive: Potency [1] | Potency [2] | Potency [3] | Potency [4] | Potency [9] | Potency [7]

Cc1cc(C(=O)O)ccc1[N+](=O)[O-]
inactive: Potency [1] | Potency [2] | Potency [3] | Potency [4] | Potency [9] | Potency [7]

C=CC(=O)OCCOCCOCCOCCOC(=O)C=C
active: Potency [2] 54.8 µM and 60.6 µM | Potency [3] 48.8 µM and 54 µM | Potency [4] 27.4 µM and 27.1 µM
inactive: Potency [1] | Potency [9]

NC(N)=NCCC[C@H](N)C(=O)O
inactive: activity change, negative = inhibition [1] 0.418% [at 10.5 µM] | viability change, negative = cytotoxic [2] 0.813% [at 8.39 µM] | activity change, negative = cytotoxicity [3] -4.98% [at 8.39 µM] | viability change, negative = cytotoxic [4] -6.77% [at 8.39 µM] | activity, negative = inhibition [5] -5.77% [at 8.39 µM] | activation [6] -1.51% [at 8.39 µM] | activation [9] -0.151% [at 8.39 µM] | activity change, negative = cytotoxicity [7] -0.141% [at 6.97 µM]

C[N+](C)(C)CCOC(=O)CCC(=O)OCC[N+](C)(C)C
inactive: Potency [1] | Potency [2] | Potency [3] | Potency [4] | Potency [9] | Potency [7]

O=C(O)C1(C(=O)O)CCC1.[NH2-].[NH2-].[Pt+2]
inactive: Potency [1] | Potency [2] | Potency [3] | Potency [4] | Potency [9] | Potency [7]

COc1cc2nc(N3CCN(C(=O)C4COc5ccccc5O4)CC3)nc(N)c2cc1OC (configuration not stated)
inactive: Potency [1] | Potency [2] | Potency [3] | Potency [8] | Potency [9] | Potency [7]

CCCCC
inactive: Potency [1] | Potency [2] | Potency [3] | Potency [4] | Potency [9] | Potency [7]

NS(=O)(=O)c1ccc(N2CCCCS2(=O)=O)cc1
inactive: Potency [1] | Potency [2] | Potency [3] | Potency [4] | Potency [5] | Potency [6] | Potency [9] | Potency [7]

O=C1OC(CN2CCOCC2)CN1/N=C/c1ccc([N+](=O)[O-])o1 (configuration not stated)
inactive: Potency [1] | Potency [2] | Potency [3] | Potency [4] | Potency [7]

Cc1cccc(C)c1OCC(=O)N[C@@H](Cc1ccccc1)[C@@H](O)C[C@H](Cc1ccccc1)NC(=O)[C@H](C(C)C)N1CCCNC1=O
active: Potency [2] 18.8 µM | Potency [3] 13.3 µM | Potency [4] 33.5 µM | Potency [5] 13.3 µM
inactive: Potency [1] | Potency [6] | Potency [9]

CCCCCCCC#N
inactive: Potency [1] | Potency [2] | Potency [3] | Potency [4] | Potency [5] | Potency [6] | Potency [9] | Potency [7]

C/C=C(/C(=C/C)c1ccc(OC(C)=O)cc1)c1ccc(OC(C)=O)cc1
inactive: Potency [1] | Potency [2] | Potency [3] | Potency [4] | Potency [9] | Potency [7]

CCn1cc(C(=O)O)c(=O)c2cnc(N3CCNCC3)nc21
inactive: Potency [1] | Potency [2] | Potency [3] | Potency [4] | Potency [5] | Potency [6] | Potency [7]

CCCCCCCCO[C@@H]1O[C@H](CO)[C@@H](O)[C@H](O)[C@H]1O
inactive: Potency [1] | Potency [2] | Potency [3] | Potency [4] | Potency [9] | Potency [7]

CC/C=C\CCOC(=O)CC
inactive: Potency [1] | Potency [2] | Potency [3] | Potency [4] | Potency [9] | Potency [7]

C[N+]1(CC2COC(c3ccccc3)(C3CCCCC3)O2)CCCCC1 (configuration not stated)
inactive: Potency [1] | Potency [2] | Potency [3] | Potency [8] | Potency [6] | Potency [9] | Potency [7]

CCC(C)(C)CC
inactive: Potency [1] | Potency [2] | Potency [3] | Potency [4] | Potency [6] | Potency [7]

COC(C)OC
inactive: Potency [1] | Potency [2] | Potency [3] | Potency [4] | Potency [5] | Potency [6] | Potency [9] | Potency [7]

COc1cc(Cl)c(OC)cc1N
inactive: Potency [1] | Potency [2] | Potency [3] | Potency [4] | Potency [7]

CNC(=O)CN(CCN(CCN(CC(=O)[O-])CC(=O)NC)CC(=O)[O-])CC(=O)[O-].O.[Gd+3]
inactive: Potency [1] | Potency [2] | Potency [7]

C[N+]1(C)CCC(OC(=O)C(O)(c2ccccc2)C2CCCC2)C1 (configuration not stated)
inactive: Potency [1] | Potency [2] | Potency [3] | Potency [9] | Potency [7]

CN(C)CCOC(c1ccccc1)c1ccc(Br)cc1 (configuration not stated)
inactive: Potency [1] | Potency [2] | Potency [10] | Potency [5] | Potency [6] | Potency [9]

OCCNCc1ccccc1
inactive: Potency [1] | Potency [2] | Potency [8] | Potency [4] | Potency [7]

CCN(CC)CCNC(=O)c1cc(Br)c(N)cc1OC
inactive: Potency [1] | Potency [2] | Potency [10] | Potency [4] | Potency [5] | Potency [6] | Potency [9] | Potency [7]

CN1C[C@H]2c3ccccc3Oc3ccc(Cl)cc3[C@@H]2C1
inactive: Potency [1] | Potency [2] | Potency [4] | Potency [5] | Potency [6] | Potency [9] | Potency [7]

C=C(C)C(=O)OCCOCC
inactive: Potency [1] | Potency [2] | Potency [10] | Potency [4] | Potency [7]

Cc1ncc(CO)c(C=O)c1O
inactive: Potency [1] | Potency [3] | Potency [10] | Potency [8] | Potency [4] | Potency [5] | Potency [6] | Potency [9] | Potency [7]

Cc1cccc(C)c1NC(=O)CN(CC(=O)O)CC(=O)O
inactive: Potency [1] | Potency [2] | Potency [10] | Potency [8] | Potency [4] | Potency [9] | Potency [7]

COc1ccc(C)cc1[N+](=O)[O-]
inactive: Potency [1] | Potency [2] | Potency [10] | Potency [8] | Potency [5] | Potency [6] | Potency [9] | Potency [7]

COc1ccc(C(=O)c2ccc(OC)cc2O)c(O)c1
active: Potency [1] 28.5 µM | Potency [8] 9.76 µM | Potency [6] 4.89 µM
inactive: Potency [2] | Potency [10] | Potency [4] | Potency [5] | Potency [9] | Potency [7]

CCc1c(C(=O)NN2CCCCC2)nn(-c2ccc(Cl)cc2Cl)c1-c1ccc(Br)cc1
inactive: Potency [1] | Potency [2] | Potency [8] | Potency [6] | Potency [9]
active: Potency [10] 21.7 µM | Potency [5] 4.86 µM | Potency [7] 21.9 µM

Clc1ccc(Cn2c(CN3CCCC3)nc3ccccc32)cc1
inactive: Potency [1] | Potency [2] | Potency [4] | Potency [9] | Potency [7]
active: Potency [8] 11.9 µM

CCC(Cl)CCC(Cl)C(Cl)CC(Cl)C(Cl)C(Cl)CCl (configuration not stated)
inactive: Potency [1] | Potency [2] | Potency [10] | Potency [4] | Potency [6] | Potency [9] | Potency [7]

COc1ccc(C(=O)N2CCN(CC(=O)N3CCOCC3)CC2)cc1
inactive: Potency [1] | Potency [2] | Potency [4] | Potency [5] | Potency [6] | Potency [9] | Potency [7]
